From PubChem BioAssay
Only some compounds are listed: those with a hit (about 5.2% of all), similar ones and a draw of the others.
Coupling enz = inhibits coupling enzyme system, counter-screen for aldolase hits | 290,000 tested, 0.67% active | AID 2472 | activity change, negative = inhibition, % at 58.2 µM, hits read low | coupling enzyme system counterscreen, AmpLite Red fluorescence; in the data active = activity change below about -30%
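Coupling enzymes only (glyceraldehyde-3-phosphate) + compound, at 57.5 uM final, 10 min RT; add substrate/coupling/AmpLite Red mix, 20 min RT; fluorescence ex 525/em 598 nm. Actives flag coupling-system interference.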
Sfp PPTase inh = Sfp phosphopantetheinyl transferase inhibition | Biochemical Sfp PPTase activity, qHTS | Potency, µM, for inactives: largest response in the series, negative = inhibition, most hits filed as inhibitors | 310,000 tested, 3.5% active | AID 1490;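 note: the enzyme is Sfp with the accession as filed and its product quenches rhodamine fluorescence; potency is the fitted concentration of half-maximal effect; 0% = enzyme reaction without inhibitor and -100% = no enzyme wells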
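Compounds were incubated with enzyme (final 15 nM) for 15 min at room temperature before substrate addition started the reaction. Fluorescence at 525 nm excitation, 598 nm emission was recorded immediately and after 30 minutes.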
Tau ThT inhib = inhibitors of human tau fibril formation, thioflavin T binding; recombinant tau K18 P301L, heparin-induced fibrillization, ThT fluorescence; P10636; 270,000 tested, 2.1% active; AID 1460; Potency, µM (top dose mostly 57.4 µM), inactives show at the highest dose activity, negative = inhibition, most hits filed as inhibitors; note: potency is the fitted concentration of half-maximal effect; nearly all actives have a fitted effect of over 55% in size
Target sequence (P10636 561-689 P618L limits assumed): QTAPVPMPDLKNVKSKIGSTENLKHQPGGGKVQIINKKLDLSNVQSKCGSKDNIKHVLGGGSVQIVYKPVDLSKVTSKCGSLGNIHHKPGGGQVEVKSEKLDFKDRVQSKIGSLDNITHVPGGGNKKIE
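In this qHTS, human K18 P301L tau is incubated with compound and heparin for 6 hr at 37 C, and Thioflavin T fluorescence then reports fibril load.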
Tau fibril FP = blocks human tau fibril formation measured by polarization; P10636; K18 P301L tau heparin fibrillization, Alexa594 FP, 6 h; Potency, µM (series often up to 57.7 µM), inactives show at the top dose activity, negative = inhibition, most hits filed as inhibitors; 280,000 tested, 0.39% active; note: potency is the fitted concentration of half-maximal effect; nearly all actives have a fitted effect of over 55% in size
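Human tau K18 […] P301L fragment, 15 uM unlabeled plus 0.24 uM Alexa 594-labeled tau (final), with compound and 20 uM heparin in 100 mM sodium acetate pH 7; 6 hr at 37 C, then Alexa 594 FP read.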
Tau fluor counter = counter-screen for tau fibril formation inhibitors | tau K18 P301L (four-repeat tau fragment) Alexa594 fluorescence, heparin fibrillization | Potency, µM (highest dose often 57.7 µM), for the others: top-dose activity change, negative = decrease | 280,000 tested, 0.93% active; note: potency is the fitted concentration of half-maximal effect; nearly all actives have a fitted effect of over 55% in size
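Human K18 P301L tau (15 uM unlabeled plus 0.24 uM Alexa 594-labeled, final) in 100 mM sodium acetate pH 7 was mixed with compound and 20 uM heparin and incubated 6 hr at 37 C.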
Starred values were filed as active, the others as inactive; ? = inconclusive; · = no result shown; [ ] = dose if it differs, or a comment. Unless noted, calls come from the whole dose curve; as a rule, active = well fitted curve in the direction sought with a large enough effect; inconclusive = small, poorly fitted or top-dose-only effect, or another doubt; inactive = no such curve, though single readings can be large; an effect the other way counts as inactive or inconclusive. Unless noted, % is set by controls: 0 for no effect and ±100 for the full control effect.

SMILES	Coupling enz	Sfp PPTase inh	Tau ThT inhib	Tau fibril FP	Tau fluor counter
Cc1ccc(NC(=O)CC2Sc3ccccc3NC2=O)c(C)c1 (stereo unspecified)	·	·	-1%	-8%	-4%
CC1(C)CC(=O)C2=C(C1)NC(=S)C(C#N)C21CCCCC1 (stereo unspecified)	0	11µM*	·	?	?
Cc1ccc2nc(-c3ccc(NC(=S)NC4CC(C)(C)NC(C)(C)C4)cc3)sc2c1	-1	45µM*	?	11µM*	7.9µM*[quencher]
CCOC(=O)c1c(N2C(=O)Nc3ccccc3N2O)sc2c1CCCC2	14	9%	-15%	7%	-2%
O=C(COc1ccccc1[N+](=O)[O-])N/N=C/c1ccc(OC(=O)c2ccco2)cc1	-3	-13%	-10%	5%	-13%
CCOC(=O)c1sc(Nc2nc3cc4c(cc3s2)OCO4)cc1C	-1	-8%	?	-2%	4.5µM*[quencher]
CCn1c(=O)c(C(=O)Nc2ccc(C(C)=O)cc2)nc2ccccc21	·	·	?	4%	-6%
O=C(Nc1ccc(Cl)cc1Cl)c1cc(S(=O)(=O)N2CCC3(CC2)OCCO3)ccc1F	·	·	-4%	-8%	-19%
Cc1ccc(C2=N/C(=C\N3CCCCC3)C(=O)O2)cc1	-1	50µM*	-15%	6%	-29%
CCN(CC)CCN(C(=O)c1ccc2ccccc2c1)c1nc2cc3c(cc2s1)OCO3	-1	45µM*	·	·	·
O=C(O)[C@H](Cc1c[nH]c2ccccc12)N1C(=O)C2=CCCC=C2C1=O	3	0%	·	·	·
CC1CCn2c(nc3cc(C(=O)NCc4ccccc4)ccc32)C1 (stereo unspecified)	·	·	4%	1%	2%
CCc1ccc(S(=O)(=O)c2nnn3c2nc(Nc2ccc(F)cc2)c2cc(Cl)ccc23)cc1	·	·	-1%	14µM*	?
Cc1cccc(C(=O)NCC(=O)OCc2cc(=O)n3nc(C4CCCCC4)sc3n2)c1	·	·	?	0%	-3%
CCn1c(SCC(=O)NC(=O)NCc2ccco2)nc2sc(C)c(C)c2c1=O	8	25µM*	?	?	-10%
Cc1ccc(C(=O)N/C(=C/c2ccco2)C(=O)N2CCC(C)CC2)cc1	-2	56µM*	·	·	·
COc1cccc(N2CCN(c3ncnc4c3[nH]c3ccccc34)CC2C)c1 (stereo unspecified)	-2	6%	?	?	14µM*[quencher]
COc1ccc(CNC(=O)CSCc2ccc(C)cc2)c(OC)c1	·	·	6%	5%	1%
Cc1cc(NC(c2nnc(-c3ccccc3)o2)c2ccccc2F)ccc1Br (stereo unspecified)	·	·	-16%	-13%	?
CCOC(=O)c1cccnc1SC(CC)C(=O)N1CCOCC1 (stereo unspecified)	0	11%	-19%	-6%	-13%
COc1cc(/C=N/NC(=S)NCCN2CCOCC2)ccc1O	2	50µM*	-3%	6%	-3%
Cc1ccc(NC(=O)Cn2c(=O)n(Cc3ccc(C(=O)NCc4ccc5c(c4)OCO5)cc3)c(=O)c3ccccc32)cc1	·	·	2%	32µM*	-18%
COC(=O)C1=C(C(=O)OC)[C@@H]2Nc3ccccc3[C@@]23C[C@@H](C(=O)OC)N(S(=O)(=O)c2ccc(Br)cc2)C3=N1	2	10%	-2%[11.5 µM]	1%[11.6 µM]	-18%[11.6 µM]
C(=C\c1ccco1)/C=N/n1cnnc1	-40*	?	25µM*	32µM*	-29%
CCOC(=O)c1cccc(NC(=O)c2ncoc2-c2ccco2)c1	·	·	1%	0%	-11%
SMILES	Coupling enz	Sfp PPTase inh	Tau ThT inhib	Tau fibril FP	Tau fluor counter
O=C(Nc1nc(-c2ccc(Cl)cc2)cs1)c1cccnc1	-1	-7%	-7%	-22%	-13%
CC1CCC2C(=O)N3C(CCC(C)[C@@H]3c3cccc(N4CCOCC4)c3)C(=O)N2C1c1cccc(Br)c1 (stereo partly specified)	0	-11%	-28%[11.5 µM]	7%[11.6 µM]	-29%[11.6 µM]
COC(=O)/C=C(\C)N=Nc1c(O)[nH]c2ccccc12	-8	7%	11µM*	-6%	-20%
CCOC(=O)NC(Nc1sc2c(c1C(N)=O)CCCC2)(C(=O)OCC)C(F)(F)F (stereo unspecified)	-12	35µM*	?	-12%	-15%
O=c1[nH]c(SCc2ccc(Br)cc2)nc2c1CCCC2	·	·	4%	-12%	-6%
CC(C)COc1ccc(-c2nn(-c3ccccc3)cc2C(=O)Nc2nccs2)cc1	-7	15%	15%	14µM*	?
CCCOc1ccc(CNC(=O)C2CCCN(c3nc4c(C)cc(C)cc4s3)C2)cc1 (stereo unspecified)	·	·	-13%	1%	-17%
